# Laboratory results published in PubChem BioAssay (EPA / NIEHS).
# Calls of active or inactive are those of the source. How the source made its calls: active means hit-call score of the fitted dose curve at least 0.9, where 1 is the maximum; inactive means score below 0.9.
# Experiments:
# Details in all cases: primary human HUVEC with PBMC; actives raise or lower the signal
# [1] = read-out: Interleukin-1 alpha (IL1a), IL1A (gene 3552); assay: BSK_LPS_IL1a: BioMAP Diversity Plus: LPS Assay for Interleukin-1 alpha (IL1a) Biomarker Activity (AID 2283080)
# Method in brief: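 Measured: IL-1 alpha via ELISA at 24 h in LPS-activated human umbilical vein endothelium–PBMC co-culture. Baseline: DMSO, bidirectional fitting.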
# [2] = read-out: Monocyte Chemoattractant Protein-1 (MCP1), CCL2 (gene 6347); assay: BSK_LPS_MCP1: BioMAP Diversity Plus: LPS Assay for Monocyte Chemoattractant Protein-1 (MCP1) Biomarker Activity (AID 2283081);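 on AC50: secreted MCP-1 protein quantified by ELISA in culture supernatant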
# Method in brief: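 LPS-stimulated HUVEC/PBMC co-culture; chemical, 24 h; MCP-1 by ELISA; bidirectional fit vs DMSO; cytotoxicity via SRB (0.1% stain, 10% TCA fix, 560 nm) in parallel wells.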
# [3] = BSK_LPS_PGE2: BioMAP Diversity Plus: LPS Assay for Prostaglandin E2 (PGE2) Biomarker Activity (AID 2283082);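 on AC50: secreted prostaglandin E2 measured by ELISA in LPS-stimulated co-culture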
# Method in brief: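 HUVEC plus human PBMC co-culture stimulated with LPS; secreted PGE2 quantified by ELISA 24 h after chemical dosing. Activity fitted bidirectionally against DMSO baseline; parallel SRB staining (0.1% SRB after 10% TCA fixation, 560 nm) flags overt cytotoxicity.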
# [4] = read-out: Macrophage colony-stimulating factor (MCSF), CSF1 (gene 1435); assay: BSK_LPS_MCSF: BioMAP Diversity Plus: LPS Assay for Macrophage colony-stimulating factor (MCSF) Biomarker Activity (AID 2283083)
# Method in brief: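 Compound is added to a human vascular primary co-culture of umbilical vein endothelium and blood mononuclear cells. After 24 h, M-CSF is quantified by ELISA. Signal changes are fitted in both directions against DMSO.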
# [5] = read-out: Tissue Factor, F3 (gene 2152); assay: BSK_LPS_TissueFactor: BioMAP Diversity Plus: LPS Assay for Tissue Factor Biomarker Activity (AID 2283084)
# Method in brief: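 In this co-culture system of umbilical vein endothelium with PBMC, stimulated with LPS, cell-surface CD142 is detected by ELISA at 24 h. Endpoint values derive from bidirectional fitting, DMSO serving as baseline.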
# [6] = read-out: Tumor necrosis factor (Homo sapiens) (UniProt P01375); assay: BSK_LPS_TNFa: BioMAP Diversity Plus: LPS Assay for Tumour Necrosis Factor alpha (TNFa) Biomarker Activity (AID 2283085);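 on AC50: TNFa protein level quantified by ELISA in the co-culture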
# Method in brief: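 Human umbilical vein endothelial cells co-cultured with PBMC and stimulated with LPS. TNFa was measured by ELISA 24 h after chemical dosing, fitted bidirectionally relative to DMSO.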
# [7] = read-out: Vascular cell adhesion molecule 1 (VCAM1), VCAM1 (gene 7412); assay: BSK_LPS_VCAM1: BioMAP Diversity Plus: LPS Assay for Vascular cell adhesion molecule 1 (VCAM1) Biomarker Activity (AID 2283086)
# Method in brief: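 Human umbilical vein endothelial cells co-cultured with PBMC and stimulated with LPS; VCAM-1 measured by ELISA 24 h after dosing. Bidirectional curve fitting against DMSO baseline; cytotoxicity tracked in parallel by SRB total-protein staining.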
# [8] = read-out: CD38, CD38 (gene 952); assay: BSK_SAg_CD38: BioMAP Diversity Plus: SAg Assay for CD38 Biomarker Activity (AID 2283087)
# Method in brief: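 Human HUVEC plus PBMC co-culture stimulated with superantigen; CD38 measured by ELISA 24 h after chemical dosing. Fluorescence read-out, bidirectional fit against DMSO; cytotoxicity tracked in parallel by SRB and Alamar Blue.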
# [9] = read-out: CD40, CD40 (gene 958); assay: BSK_SAg_CD40: BioMAP Diversity Plus: SAg Assay for CD40 Biomarker Activity (AID 2283088)
# Method in brief: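 Fluorescence ELISA read-out of CD40 from umbilical vein endothelium plus peripheral blood mononuclear cells, sampled 24 h after dosing. Values come from bidirectional curve fitting with DMSO as baseline.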
# [10] = read-out: CD69, CD69 (gene 969); assay: BSK_SAg_CD69: BioMAP Diversity Plus: SAg Assay for CD69 Biomarker Activity (AID 2283089);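 on AC50: cell surface CD69 protein quantified by ELISA with fluorescence detection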
# Method in brief: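 ELISA, fluorescence read-out: CD69 on human umbilical vein endothelial cell + PBMC co-culture, 24 h post-dosing. Gain or loss of signal fitted bidirectionally against DMSO baseline.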
# Tumor necrosis factor (Homo sapiens), sequence (P01375 whole entry, looked up): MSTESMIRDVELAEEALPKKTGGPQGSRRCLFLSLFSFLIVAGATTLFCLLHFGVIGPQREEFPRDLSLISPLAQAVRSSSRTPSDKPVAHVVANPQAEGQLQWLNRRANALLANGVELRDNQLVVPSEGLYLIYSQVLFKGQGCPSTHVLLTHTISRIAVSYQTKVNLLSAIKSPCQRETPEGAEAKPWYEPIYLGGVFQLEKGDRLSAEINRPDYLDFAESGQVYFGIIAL
smiles,measurement,setting,value
CC(C)(C)c1cccc(O)c1,outcome,[1],inactive
same,outcome,[2],inactive
same,outcome,[3],inactive
same,outcome,[4],inactive
same,outcome,[5],inactive
same,outcome,[6],inactive
same,outcome,[7],inactive
same,outcome,[8],inactive
same,outcome,[9],inactive
same,outcome,[10],inactive
CCC(=O)OCC=Cc1ccccc1,outcome,[1],inactive
same,outcome,[2],inactive
same,outcome,[3],inactive
same,outcome,[4],inactive
same,outcome,[5],inactive
same,outcome,[6],inactive
same,outcome,[7],inactive
same,outcome,[8],inactive
same,outcome,[10],inactive
O=C(c1ccc(OCCN2CCCCC2)cc1)c1c(-c2ccc(O)cc2)sc2cc(O)ccc12,AC50,[1],21 µM (active)
same,AC50,[2],30.8 µM (active)
same,AC50,[3],20 µM (active)
same,AC50,[5],35.9 µM (active)
same,AC50,[6],33.8 µM (active)
same,AC50,[7],28.4 µM (active)
same,AC50,[8],30.1 µM (active)
same,AC50,[10],23 µM (active)
CCCCCCCC1CCCC1=O (configuration not stated),outcome,[1],inactive
same,outcome,[2],inactive
same,outcome,[3],inactive
same,outcome,[4],inactive
same,outcome,[5],inactive
same,outcome,[6],inactive
same,outcome,[7],inactive
same,outcome,[8],inactive
same,outcome,[10],inactive
CCCCN(CCO)CCO,outcome,[1],inactive
same,outcome,[2],inactive
same,outcome,[3],inactive
same,outcome,[4],inactive
same,outcome,[5],inactive
same,outcome,[6],inactive
same,outcome,[7],inactive
same,outcome,[8],inactive
same,outcome,[10],inactive
CC1=CC(C)C(C=O)C(C)C1 (configuration not stated) (tested in a mixture with another compound),outcome,[1],inactive
same,outcome,[2],inactive
same,outcome,[3],inactive
same,outcome,[4],inactive
same,outcome,[5],inactive
same,outcome,[6],inactive
same,outcome,[7],inactive
same,outcome,[8],inactive
same,outcome,[10],inactive
CC(C)Cc1ccc(C(C)C(=O)O)cc1 (configuration not stated),outcome,[1],inactive
same,outcome,[2],inactive
same,AC50,[3],0.897 µM (active)
same,outcome,[4],inactive
same,outcome,[5],inactive
same,outcome,[6],inactive
same,outcome,[7],inactive
same,outcome,[8],inactive
same,outcome,[10],inactive
COc1ccccc1NC(=O)CC(C)=O,outcome,[1],inactive
same,outcome,[2],inactive
same,outcome,[3],inactive
same,outcome,[4],inactive
same,outcome,[5],inactive
same,outcome,[6],inactive
same,outcome,[7],inactive
same,outcome,[8],inactive
same,outcome,[10],inactive
CCOC(=O)C=Cc1ccccc1,outcome,[1],inactive
same,outcome,[2],inactive
same,outcome,[3],inactive
same,outcome,[4],inactive
same,outcome,[5],inactive
same,outcome,[6],inactive
same,outcome,[7],inactive
same,outcome,[8],inactive
same,outcome,[10],inactive
COC(=O)c1ccc(C(=O)OC)cc1,outcome,[1],inactive
same,outcome,[2],inactive
same,outcome,[3],inactive
same,outcome,[4],inactive
same,outcome,[5],inactive
same,outcome,[6],inactive
same,outcome,[7],inactive
same,outcome,[8],inactive
same,outcome,[10],inactive
Nc1ccc(N)c([N+](=O)[O-])c1,outcome,[1],inactive
same,outcome,[2],inactive
same,outcome,[3],inactive
same,outcome,[4],inactive
same,outcome,[5],inactive
same,outcome,[6],inactive
same,AC50,[7],5.09 µM (active)
same,outcome,[8],inactive
same,AC50,[10],8.69 µM (active)
C=C(C)C(N)=O,outcome,[1],inactive
same,outcome,[2],inactive
same,outcome,[3],inactive
same,outcome,[4],inactive
same,outcome,[5],inactive
same,outcome,[6],inactive
same,outcome,[7],inactive
same,outcome,[8],inactive
same,outcome,[10],inactive
O=C(O)C(F)(F)C(F)(F)C(F)(F)C(F)(F)C(F)(F)C(F)(F)C(F)(F)C(F)F,outcome,[1],inactive
same,outcome,[2],inactive
same,outcome,[3],inactive
same,outcome,[4],inactive
same,outcome,[5],inactive
same,outcome,[6],inactive
same,outcome,[7],inactive
same,outcome,[8],inactive
same,outcome,[10],inactive
CC(=O)c1ccc(C)cc1,outcome,[1],inactive
same,outcome,[2],inactive
same,outcome,[3],inactive
same,outcome,[4],inactive
same,outcome,[5],inactive
same,outcome,[6],inactive
same,outcome,[7],inactive
same,outcome,[8],inactive
same,outcome,[10],inactive
C=C1CC/C=C(\C)CC[C@@H]2[C@@H]1CC2(C)C,AC50,[1],31.8 µM (active)
same,outcome,[2],inactive
same,AC50,[3],3.97 µM (active)
same,AC50,[4],31.6 µM (active)
same,AC50,[5],5.05 µM (active)
same,outcome,[6],inactive
same,AC50,[7],29.4 µM (active)
same,AC50,[8],30.7 µM (active)
same,AC50,[10],32.8 µM (active)
c1ccc(Sc2ccccc2)cc1,AC50,[1],33.8 µM (active)
same,AC50,[2],20 µM (active)
same,outcome,[3],inactive
same,AC50,[4],35.6 µM (active)
same,AC50,[5],37 µM (active)
same,outcome,[6],inactive
same,AC50,[7],31.6 µM (active)
same,outcome,[8],inactive
same,AC50,[10],29.7 µM (active)
C=C(F)C(=O)OC(C(F)(F)F)C(F)(F)F,outcome,[1],inactive
same,outcome,[2],inactive
same,outcome,[3],inactive
same,outcome,[4],inactive
same,outcome,[5],inactive
same,outcome,[6],inactive
same,outcome,[7],inactive
same,outcome,[8],inactive
same,outcome,[10],inactive
O=C1OC2(c3ccc(O)cc3Oc3cc(O)ccc32)c2ccccc21,outcome,[1],inactive
same,outcome,[2],inactive
same,outcome,[3],inactive
same,outcome,[4],inactive
same,outcome,[5],inactive
same,outcome,[6],inactive
same,outcome,[7],inactive
same,outcome,[8],inactive
same,outcome,[10],inactive
O=S1(=O)CC(Cl)(Cl)C(Cl)(Cl)C1,AC50,[1],0.518 µM (active)
same,AC50,[2],1.76 µM (active)
same,outcome,[3],inactive
same,AC50,[4],0.71 µM (active)
same,AC50,[5],0.538 µM (active)
same,AC50,[6],0.938 µM (active)
same,AC50,[7],0.797 µM (active)
same,AC50,[8],0.35 µM (active)
same,AC50,[10],0.486 µM (active)
CC1(C)[C@H](C=C(Cl)Cl)[C@H]1C(=O)OCc1cccc(Oc2ccccc2)c1,outcome,[1],inactive
same,outcome,[2],inactive
same,outcome,[3],inactive
same,outcome,[4],inactive
same,outcome,[5],inactive
same,outcome,[6],inactive
same,outcome,[7],inactive
same,outcome,[8],inactive
same,outcome,[10],inactive
CC(=O)OC(C)(C)C1CC=C(C)CC1 (configuration not stated),outcome,[1],inactive
same,outcome,[2],inactive
same,outcome,[3],inactive
same,outcome,[4],inactive
same,outcome,[5],inactive
same,outcome,[6],inactive
same,outcome,[7],inactive
same,outcome,[8],inactive
same,outcome,[10],inactive
C#C[C@]1(O)CC[C@H]2[C@@H]3CCc4cc(O)ccc4[C@H]3CC[C@@]21C,AC50,[1],20 µM (active)
same,AC50,[2],6.83 µM (active)
same,outcome,[3],inactive
same,outcome,[4],inactive
same,outcome,[5],inactive
same,outcome,[6],inactive
same,AC50,[7],6.47 µM (active)
same,outcome,[8],inactive
same,outcome,[10],inactive
c1ccc2c(c1)-c1ccc3ccc4cccc5cc-2c1c3c45,outcome,[1],inactive
same,AC50,[2],2.71 µM (active)
same,outcome,[3],inactive
same,AC50,[4],1.38 µM (active)
same,AC50,[5],0.0082 µM (active)
same,outcome,[6],inactive
same,outcome,[7],inactive
same,AC50,[8],6.08 µM (active)
same,AC50,[10],1.98 µM (active)
